According to the supplement of paper PMC11732987, “Enantioselective OTUD7B fragment discovery through chemoproteomics screening and high-throughput optimisation” (Communications Chemistry, 2025):

Columns and labels:
Experiment in all cases: log2 ratio of Biotin-Ahx-Ub-VS probe labelling (fragment/DMSO); higher = less target engagement (more negative = stronger competition), active = hit call of the paper (q ≤ 0.05, log2 ratio ≤ -1)
Conditions in all cases: compound concentration: 200 uM; treatment time: 3 h
USP42 = target: T1, USP42 (UniProt Q9H9J4)
T1 sequence (whole entry): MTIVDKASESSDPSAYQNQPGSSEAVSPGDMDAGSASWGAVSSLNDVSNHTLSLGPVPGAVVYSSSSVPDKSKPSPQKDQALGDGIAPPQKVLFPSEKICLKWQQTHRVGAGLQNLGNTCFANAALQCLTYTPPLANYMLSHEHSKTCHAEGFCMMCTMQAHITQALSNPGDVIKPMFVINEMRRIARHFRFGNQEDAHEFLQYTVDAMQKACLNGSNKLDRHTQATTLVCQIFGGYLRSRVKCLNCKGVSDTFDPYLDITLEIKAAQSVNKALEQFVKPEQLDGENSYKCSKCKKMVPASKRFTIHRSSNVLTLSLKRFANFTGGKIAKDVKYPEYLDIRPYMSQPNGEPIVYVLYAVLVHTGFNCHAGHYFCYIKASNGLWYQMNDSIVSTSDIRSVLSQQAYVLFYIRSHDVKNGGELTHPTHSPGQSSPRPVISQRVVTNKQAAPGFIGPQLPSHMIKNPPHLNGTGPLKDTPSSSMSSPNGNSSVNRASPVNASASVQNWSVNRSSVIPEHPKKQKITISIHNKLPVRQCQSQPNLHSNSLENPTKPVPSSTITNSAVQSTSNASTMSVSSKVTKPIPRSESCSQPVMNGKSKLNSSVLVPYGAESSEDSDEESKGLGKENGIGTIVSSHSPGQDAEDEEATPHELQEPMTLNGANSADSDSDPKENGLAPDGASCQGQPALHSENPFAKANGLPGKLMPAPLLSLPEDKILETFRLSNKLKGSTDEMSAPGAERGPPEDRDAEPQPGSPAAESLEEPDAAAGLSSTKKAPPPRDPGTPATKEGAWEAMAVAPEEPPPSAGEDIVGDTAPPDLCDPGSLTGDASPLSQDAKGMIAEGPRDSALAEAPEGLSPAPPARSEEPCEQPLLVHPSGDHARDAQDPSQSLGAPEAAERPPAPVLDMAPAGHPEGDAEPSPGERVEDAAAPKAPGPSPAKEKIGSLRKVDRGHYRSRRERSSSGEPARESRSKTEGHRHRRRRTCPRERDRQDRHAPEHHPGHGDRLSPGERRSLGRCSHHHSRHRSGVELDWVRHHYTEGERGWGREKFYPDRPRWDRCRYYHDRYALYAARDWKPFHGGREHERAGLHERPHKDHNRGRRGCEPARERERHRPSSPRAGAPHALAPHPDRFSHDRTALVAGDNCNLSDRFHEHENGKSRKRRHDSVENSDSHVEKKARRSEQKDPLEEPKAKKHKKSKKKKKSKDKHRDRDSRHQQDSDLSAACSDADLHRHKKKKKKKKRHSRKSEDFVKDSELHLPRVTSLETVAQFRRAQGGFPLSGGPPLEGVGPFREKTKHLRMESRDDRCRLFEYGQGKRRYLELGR
How it was run: (§1)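 Labelled DUBs were enriched with NeutrAvidin, digested with LysC and trypsin, and run by diaPASEF LC-MS/MS. The labelling used Biotin-Ahx-Ub-VS at 0.5 µM final for 1 h on HEK293T lysate (495 µg per sample) previously treated in triplicate with fragment at 200 µM or vehicle for 3 h. Values are average log2 fragment/vehicle ratios by unpaired t-test on global-median-normalised Spectronaut quantities of proteins with ≥2 unique peptides.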

USP46 = USP46 (UniProt P62068)
How it was run: as §1

USP47 = target: T2, USP47 (UniProt Q96K76)
T2 sequence (whole entry): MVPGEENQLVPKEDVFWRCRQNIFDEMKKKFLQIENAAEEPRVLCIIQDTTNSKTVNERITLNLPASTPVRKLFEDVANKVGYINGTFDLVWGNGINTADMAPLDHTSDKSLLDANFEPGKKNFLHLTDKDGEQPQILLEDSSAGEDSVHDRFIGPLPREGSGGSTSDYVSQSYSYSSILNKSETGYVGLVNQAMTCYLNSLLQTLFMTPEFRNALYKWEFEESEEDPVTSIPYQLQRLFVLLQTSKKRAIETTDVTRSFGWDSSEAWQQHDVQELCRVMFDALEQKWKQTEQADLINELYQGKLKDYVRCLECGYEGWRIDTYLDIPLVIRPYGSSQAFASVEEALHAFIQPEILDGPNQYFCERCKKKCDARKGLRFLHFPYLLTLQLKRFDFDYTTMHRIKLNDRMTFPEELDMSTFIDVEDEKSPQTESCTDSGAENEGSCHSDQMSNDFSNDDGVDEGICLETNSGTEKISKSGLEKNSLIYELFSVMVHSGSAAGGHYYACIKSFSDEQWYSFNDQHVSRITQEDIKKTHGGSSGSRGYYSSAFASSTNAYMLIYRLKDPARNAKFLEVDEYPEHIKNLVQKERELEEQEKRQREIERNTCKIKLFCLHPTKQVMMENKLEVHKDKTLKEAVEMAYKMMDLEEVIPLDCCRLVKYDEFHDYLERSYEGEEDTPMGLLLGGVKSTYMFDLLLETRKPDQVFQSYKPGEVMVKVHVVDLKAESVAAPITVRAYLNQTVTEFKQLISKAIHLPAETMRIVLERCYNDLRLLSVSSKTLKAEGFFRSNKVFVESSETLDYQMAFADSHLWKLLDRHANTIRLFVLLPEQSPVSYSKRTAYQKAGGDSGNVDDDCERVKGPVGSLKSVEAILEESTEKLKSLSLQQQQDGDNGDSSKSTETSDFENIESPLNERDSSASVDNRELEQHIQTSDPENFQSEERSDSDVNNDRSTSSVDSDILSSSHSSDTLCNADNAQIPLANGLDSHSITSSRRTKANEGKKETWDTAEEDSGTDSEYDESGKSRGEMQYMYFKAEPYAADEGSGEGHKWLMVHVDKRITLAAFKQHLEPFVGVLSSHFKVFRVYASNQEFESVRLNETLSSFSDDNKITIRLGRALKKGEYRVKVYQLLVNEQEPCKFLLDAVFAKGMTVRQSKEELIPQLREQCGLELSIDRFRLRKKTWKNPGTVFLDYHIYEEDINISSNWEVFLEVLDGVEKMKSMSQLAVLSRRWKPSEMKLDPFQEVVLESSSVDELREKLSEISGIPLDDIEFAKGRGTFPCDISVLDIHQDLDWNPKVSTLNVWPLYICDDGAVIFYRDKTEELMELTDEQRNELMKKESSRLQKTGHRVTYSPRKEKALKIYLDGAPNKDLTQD
How it was run: as §1

USP48 = target: T3, USP48 (UniProt Q86UV5)
T3 sequence (whole entry): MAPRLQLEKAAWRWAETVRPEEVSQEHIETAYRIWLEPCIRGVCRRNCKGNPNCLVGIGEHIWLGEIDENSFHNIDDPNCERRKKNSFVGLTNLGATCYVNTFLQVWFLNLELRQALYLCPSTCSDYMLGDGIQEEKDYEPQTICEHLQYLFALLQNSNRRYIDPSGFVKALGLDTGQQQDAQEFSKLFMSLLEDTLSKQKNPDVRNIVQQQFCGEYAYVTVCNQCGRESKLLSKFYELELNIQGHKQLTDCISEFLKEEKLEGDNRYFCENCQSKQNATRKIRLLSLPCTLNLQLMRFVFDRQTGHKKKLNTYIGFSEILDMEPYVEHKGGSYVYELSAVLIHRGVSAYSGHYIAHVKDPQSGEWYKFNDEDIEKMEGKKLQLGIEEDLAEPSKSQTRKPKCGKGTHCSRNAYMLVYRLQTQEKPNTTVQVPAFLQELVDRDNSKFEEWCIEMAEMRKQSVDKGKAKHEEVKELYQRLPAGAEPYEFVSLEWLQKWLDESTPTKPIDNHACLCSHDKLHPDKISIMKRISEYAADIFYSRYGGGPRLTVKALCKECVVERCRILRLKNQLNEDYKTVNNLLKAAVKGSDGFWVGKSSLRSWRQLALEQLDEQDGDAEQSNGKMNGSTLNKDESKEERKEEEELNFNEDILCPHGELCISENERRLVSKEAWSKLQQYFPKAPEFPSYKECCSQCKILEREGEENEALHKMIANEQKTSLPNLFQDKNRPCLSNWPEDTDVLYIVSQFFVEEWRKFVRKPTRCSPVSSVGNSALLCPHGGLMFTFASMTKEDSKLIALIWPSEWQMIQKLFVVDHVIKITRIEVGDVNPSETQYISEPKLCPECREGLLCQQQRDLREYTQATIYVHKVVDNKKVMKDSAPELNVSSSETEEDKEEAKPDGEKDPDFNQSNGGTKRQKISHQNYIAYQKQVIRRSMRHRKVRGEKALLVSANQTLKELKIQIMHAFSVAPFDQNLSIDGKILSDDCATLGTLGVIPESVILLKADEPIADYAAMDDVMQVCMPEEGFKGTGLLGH
How it was run: as §1

USP5 = target: T4, USP5 (UniProt P45974)
T4 sequence (whole entry): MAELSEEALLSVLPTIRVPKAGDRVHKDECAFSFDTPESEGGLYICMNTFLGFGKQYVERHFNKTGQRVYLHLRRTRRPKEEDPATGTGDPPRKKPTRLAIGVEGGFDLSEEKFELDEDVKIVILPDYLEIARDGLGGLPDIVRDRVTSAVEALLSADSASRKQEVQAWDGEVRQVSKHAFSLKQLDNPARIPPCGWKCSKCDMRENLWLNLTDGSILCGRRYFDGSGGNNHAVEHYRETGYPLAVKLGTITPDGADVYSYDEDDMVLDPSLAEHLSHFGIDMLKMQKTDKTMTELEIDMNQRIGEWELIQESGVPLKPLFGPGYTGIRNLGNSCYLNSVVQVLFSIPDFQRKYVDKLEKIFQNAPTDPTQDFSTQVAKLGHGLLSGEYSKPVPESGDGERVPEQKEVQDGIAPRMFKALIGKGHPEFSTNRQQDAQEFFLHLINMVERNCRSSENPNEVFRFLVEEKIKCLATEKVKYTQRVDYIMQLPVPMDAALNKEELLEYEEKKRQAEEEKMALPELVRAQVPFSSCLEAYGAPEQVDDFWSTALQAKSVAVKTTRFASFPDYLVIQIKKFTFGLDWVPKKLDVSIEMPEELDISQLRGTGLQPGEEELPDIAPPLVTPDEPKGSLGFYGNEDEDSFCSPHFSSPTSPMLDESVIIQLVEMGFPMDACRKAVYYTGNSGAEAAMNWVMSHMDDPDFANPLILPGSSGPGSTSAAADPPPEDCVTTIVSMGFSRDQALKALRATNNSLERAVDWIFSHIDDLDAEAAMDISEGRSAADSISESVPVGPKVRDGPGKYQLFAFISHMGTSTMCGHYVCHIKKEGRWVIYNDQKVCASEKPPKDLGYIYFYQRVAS
How it was run: as §1

USP54 = USP54 (UniProt Q70EL1)
How it was run: as §1

USP7 = USP7 (UniProt Q93009)
How it was run: as §1

USP8 = target: T5, USP8 (UniProt P40818)
T5 sequence (whole entry): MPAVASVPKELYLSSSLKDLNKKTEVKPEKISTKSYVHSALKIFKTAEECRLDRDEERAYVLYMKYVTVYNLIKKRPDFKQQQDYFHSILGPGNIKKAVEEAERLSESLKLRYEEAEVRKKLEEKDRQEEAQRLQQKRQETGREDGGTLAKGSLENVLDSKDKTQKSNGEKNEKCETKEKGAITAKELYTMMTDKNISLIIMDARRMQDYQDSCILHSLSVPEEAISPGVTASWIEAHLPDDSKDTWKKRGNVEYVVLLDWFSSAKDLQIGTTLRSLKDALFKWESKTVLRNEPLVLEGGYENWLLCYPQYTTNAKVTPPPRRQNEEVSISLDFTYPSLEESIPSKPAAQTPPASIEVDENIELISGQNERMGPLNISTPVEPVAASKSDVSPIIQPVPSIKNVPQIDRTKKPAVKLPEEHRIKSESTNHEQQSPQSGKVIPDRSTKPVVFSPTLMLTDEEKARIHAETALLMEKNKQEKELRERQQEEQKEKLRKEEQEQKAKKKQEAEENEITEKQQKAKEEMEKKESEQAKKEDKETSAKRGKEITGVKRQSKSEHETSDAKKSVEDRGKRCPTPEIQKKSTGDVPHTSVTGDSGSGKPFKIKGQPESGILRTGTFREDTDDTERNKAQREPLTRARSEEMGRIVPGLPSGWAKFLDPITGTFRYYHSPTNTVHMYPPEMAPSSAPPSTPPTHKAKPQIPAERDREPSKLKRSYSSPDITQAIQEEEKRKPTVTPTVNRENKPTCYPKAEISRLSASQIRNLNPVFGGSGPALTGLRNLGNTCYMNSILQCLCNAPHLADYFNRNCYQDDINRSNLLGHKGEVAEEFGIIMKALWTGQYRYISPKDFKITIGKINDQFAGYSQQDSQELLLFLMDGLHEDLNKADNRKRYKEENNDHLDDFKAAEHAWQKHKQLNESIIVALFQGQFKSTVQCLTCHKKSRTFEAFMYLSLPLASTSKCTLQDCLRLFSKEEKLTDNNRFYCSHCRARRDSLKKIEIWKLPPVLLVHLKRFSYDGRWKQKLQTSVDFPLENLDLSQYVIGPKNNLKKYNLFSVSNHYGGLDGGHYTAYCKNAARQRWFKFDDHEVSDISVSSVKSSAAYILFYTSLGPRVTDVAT
How it was run: as §1

USP9X = USP9X (UniProt Q93008)
How it was run: as §1

UniProt O00487 = target: UniProt O00487
How it was run: as §1

Measured: log2 ratio of Biotin-Ahx-Ub-VS probe labelling

USP7, sequence (Q93009 whole entry, looked up): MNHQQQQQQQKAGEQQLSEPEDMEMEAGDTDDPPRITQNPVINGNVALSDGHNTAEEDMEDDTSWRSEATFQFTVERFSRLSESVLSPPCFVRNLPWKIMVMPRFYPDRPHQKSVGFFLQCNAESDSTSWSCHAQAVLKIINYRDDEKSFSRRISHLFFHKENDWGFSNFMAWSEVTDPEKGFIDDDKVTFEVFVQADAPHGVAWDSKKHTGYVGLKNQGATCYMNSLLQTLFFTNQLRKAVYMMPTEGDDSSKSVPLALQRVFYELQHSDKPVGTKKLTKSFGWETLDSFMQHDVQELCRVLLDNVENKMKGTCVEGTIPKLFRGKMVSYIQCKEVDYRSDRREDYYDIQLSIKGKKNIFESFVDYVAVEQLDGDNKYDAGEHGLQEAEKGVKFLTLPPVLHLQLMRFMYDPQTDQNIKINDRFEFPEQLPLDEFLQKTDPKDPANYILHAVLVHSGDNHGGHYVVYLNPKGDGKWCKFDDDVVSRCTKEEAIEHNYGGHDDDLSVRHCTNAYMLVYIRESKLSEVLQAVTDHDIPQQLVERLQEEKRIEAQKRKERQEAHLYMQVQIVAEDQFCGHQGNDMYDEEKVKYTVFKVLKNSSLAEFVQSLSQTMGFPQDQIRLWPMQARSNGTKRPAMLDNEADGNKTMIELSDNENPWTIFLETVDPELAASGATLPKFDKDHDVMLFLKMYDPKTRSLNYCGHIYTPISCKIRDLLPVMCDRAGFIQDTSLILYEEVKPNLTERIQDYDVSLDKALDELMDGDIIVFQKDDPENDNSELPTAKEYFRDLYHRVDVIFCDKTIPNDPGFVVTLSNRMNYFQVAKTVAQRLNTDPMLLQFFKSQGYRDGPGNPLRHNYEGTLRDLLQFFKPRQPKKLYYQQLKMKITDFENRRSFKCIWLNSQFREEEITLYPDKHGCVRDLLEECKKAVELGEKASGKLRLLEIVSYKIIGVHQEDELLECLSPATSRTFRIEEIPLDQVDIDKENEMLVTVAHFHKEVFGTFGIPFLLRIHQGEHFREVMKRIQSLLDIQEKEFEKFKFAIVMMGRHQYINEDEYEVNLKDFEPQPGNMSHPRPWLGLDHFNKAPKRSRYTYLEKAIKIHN
UniProt O00487, sequence (O00487 whole entry): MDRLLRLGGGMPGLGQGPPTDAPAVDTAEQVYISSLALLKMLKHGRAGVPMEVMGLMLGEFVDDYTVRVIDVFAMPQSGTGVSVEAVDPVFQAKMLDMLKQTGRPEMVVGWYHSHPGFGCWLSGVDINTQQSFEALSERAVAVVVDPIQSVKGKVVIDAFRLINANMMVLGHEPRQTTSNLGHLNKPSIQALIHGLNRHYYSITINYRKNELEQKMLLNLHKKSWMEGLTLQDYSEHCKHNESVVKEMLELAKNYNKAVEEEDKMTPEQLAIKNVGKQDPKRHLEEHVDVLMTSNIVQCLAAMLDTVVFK
USP9X, sequence (Q93008 whole entry): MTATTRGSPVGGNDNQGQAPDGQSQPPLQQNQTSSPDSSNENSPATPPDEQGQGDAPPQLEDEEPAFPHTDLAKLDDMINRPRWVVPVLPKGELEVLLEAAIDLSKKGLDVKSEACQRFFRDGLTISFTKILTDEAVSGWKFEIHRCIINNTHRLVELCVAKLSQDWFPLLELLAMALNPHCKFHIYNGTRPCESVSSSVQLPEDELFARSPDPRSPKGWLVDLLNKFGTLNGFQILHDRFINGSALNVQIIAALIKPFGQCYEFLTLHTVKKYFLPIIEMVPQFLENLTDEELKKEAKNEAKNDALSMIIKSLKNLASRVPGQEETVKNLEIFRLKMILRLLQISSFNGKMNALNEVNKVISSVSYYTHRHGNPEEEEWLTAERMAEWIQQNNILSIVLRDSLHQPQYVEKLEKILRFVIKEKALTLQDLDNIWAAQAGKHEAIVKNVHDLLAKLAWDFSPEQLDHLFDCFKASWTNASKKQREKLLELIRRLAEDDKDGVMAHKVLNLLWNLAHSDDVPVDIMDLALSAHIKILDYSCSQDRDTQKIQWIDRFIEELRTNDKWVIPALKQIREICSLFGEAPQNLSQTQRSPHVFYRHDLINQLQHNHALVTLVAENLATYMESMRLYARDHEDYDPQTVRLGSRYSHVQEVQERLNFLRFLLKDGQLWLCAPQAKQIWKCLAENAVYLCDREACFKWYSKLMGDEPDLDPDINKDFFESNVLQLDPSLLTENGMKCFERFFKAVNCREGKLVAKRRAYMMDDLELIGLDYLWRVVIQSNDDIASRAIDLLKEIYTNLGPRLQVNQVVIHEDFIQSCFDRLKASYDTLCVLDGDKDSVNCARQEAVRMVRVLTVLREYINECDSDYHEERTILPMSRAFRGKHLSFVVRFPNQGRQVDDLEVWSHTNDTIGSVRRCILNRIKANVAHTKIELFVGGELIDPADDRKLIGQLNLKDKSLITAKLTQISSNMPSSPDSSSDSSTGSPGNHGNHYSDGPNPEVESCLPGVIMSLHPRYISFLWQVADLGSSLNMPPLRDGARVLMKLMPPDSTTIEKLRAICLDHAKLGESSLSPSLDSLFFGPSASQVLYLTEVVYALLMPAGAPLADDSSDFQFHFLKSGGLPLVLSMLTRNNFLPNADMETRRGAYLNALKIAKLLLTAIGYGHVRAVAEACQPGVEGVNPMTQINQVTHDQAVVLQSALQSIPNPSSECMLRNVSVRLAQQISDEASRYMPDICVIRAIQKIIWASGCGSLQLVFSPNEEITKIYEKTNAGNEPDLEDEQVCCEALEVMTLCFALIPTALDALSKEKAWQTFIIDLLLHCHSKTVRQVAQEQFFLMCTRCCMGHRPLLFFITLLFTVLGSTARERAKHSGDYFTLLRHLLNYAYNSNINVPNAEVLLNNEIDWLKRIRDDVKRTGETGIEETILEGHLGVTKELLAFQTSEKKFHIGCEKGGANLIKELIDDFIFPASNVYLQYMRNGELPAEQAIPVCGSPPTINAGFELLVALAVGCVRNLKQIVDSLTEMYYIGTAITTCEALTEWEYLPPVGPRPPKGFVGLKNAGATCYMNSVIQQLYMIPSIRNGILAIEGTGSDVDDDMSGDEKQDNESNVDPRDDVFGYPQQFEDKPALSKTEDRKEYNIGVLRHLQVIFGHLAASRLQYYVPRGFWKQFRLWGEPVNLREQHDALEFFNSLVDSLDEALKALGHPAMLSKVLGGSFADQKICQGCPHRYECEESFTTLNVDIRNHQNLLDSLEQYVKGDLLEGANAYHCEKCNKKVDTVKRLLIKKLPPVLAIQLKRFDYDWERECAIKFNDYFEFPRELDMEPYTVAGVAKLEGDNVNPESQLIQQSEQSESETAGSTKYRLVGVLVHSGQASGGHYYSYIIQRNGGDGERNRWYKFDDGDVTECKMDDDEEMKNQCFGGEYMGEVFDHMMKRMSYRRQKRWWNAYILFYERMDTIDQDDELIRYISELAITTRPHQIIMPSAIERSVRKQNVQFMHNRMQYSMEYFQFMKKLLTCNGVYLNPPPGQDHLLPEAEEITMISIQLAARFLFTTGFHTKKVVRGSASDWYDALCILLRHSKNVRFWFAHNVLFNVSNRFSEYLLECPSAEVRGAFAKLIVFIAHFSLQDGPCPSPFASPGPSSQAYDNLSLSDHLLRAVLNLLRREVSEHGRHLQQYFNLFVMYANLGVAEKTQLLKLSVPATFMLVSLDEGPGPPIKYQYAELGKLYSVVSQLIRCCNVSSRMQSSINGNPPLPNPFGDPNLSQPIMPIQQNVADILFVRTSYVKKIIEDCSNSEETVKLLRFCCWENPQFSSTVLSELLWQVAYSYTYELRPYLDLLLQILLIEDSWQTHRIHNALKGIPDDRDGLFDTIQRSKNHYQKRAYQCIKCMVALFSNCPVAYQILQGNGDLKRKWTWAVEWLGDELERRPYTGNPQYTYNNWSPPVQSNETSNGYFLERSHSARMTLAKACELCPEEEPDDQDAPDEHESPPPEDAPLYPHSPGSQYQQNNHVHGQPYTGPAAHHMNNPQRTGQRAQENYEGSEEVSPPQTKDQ
USP46, sequence (P62068 whole entry): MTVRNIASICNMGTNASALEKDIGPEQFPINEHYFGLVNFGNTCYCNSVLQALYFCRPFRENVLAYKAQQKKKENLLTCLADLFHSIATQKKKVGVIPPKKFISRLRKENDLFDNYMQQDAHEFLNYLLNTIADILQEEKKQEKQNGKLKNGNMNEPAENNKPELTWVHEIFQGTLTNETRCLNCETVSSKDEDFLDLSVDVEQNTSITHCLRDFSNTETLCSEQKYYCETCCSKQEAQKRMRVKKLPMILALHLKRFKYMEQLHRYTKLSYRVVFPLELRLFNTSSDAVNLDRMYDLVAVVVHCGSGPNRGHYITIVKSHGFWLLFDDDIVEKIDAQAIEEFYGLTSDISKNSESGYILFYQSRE

CS(=O)(=O)N1CCCN(C(=O)CCl)CC1
inactive: USP42 -0.107 | USP46 0.169 | USP47 -0.733 | USP48 -0.507 | USP5 -0.0151 | USP54 0.239 | USP7 -0.301 | USP8 -0.323 | USP9X -0.177 | UniProt O00487 0.0126

Cc1cccc(C)c1NC(=O)CCl
inactive: USP42 -0.0226 | USP46 -0.0272 | USP47 0.139 | USP48 -0.538 | USP5 -0.194 | USP54 0.412 | USP7 -0.264 | USP8 -0.461 | USP9X -0.187 | UniProt O00487 -0.00227

O=C(CCl)NCc1cccc(N2CCCC2=O)c1
inactive: USP42 -0.175 | USP46 0.179 | USP47 0.109 | USP48 -0.0848 | USP5 0.238 | USP54 0.342 | USP7 -0.0593 | USP8 -0.147 | USP9X -0.272 | UniProt O00487 0.135

Cl.Cn1ncc2c1CC(NC(=O)CCl)CC2 (stereo not given)
inactive: USP42 0.421 | USP46 0.116 | USP47 0.118 | USP48 0.191 | USP5 0.0298 | USP54 -0.146 | USP7 -0.063 | USP8 -0.0427 | USP9X -0.0203 | UniProt O00487 -0.0601
